Measurements reported in paper PMC7862700, “An all-to-all approach to the identification of sequence-specific readers for epigenetic DNA modifications on cytosine”.

Biological target: T1, ELF3 (Homo sapiens, UniProt P78545 1-371)
T1 sequence: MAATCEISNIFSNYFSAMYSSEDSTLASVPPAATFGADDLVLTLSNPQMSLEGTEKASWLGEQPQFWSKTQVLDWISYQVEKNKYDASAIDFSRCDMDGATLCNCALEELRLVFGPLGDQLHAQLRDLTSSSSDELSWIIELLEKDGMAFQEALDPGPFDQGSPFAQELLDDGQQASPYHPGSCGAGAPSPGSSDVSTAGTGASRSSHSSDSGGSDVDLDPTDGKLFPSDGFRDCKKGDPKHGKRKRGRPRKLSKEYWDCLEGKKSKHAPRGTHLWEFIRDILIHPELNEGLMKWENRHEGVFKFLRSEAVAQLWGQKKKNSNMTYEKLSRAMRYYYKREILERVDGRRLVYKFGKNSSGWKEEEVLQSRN
Assay: DAPPL (digital affinity profiling via proximity ligation, sequencing); 10 mM Tris-HCl pH 7.5, 50 mM NaCl, 1 mM DTT, 4% glycerol, room temperature, 30 min; GST-TFs on glutathione beads, 16-mer random dsDNA library, 0.1% formaldehyde crosslink after washing; high values mean tight binding
Conditions: protein: recombinant; tags: N-terminal GST; dsDNA, one strand shown
Procedure, shortened: (§1)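 GST fusions of human transcription factors were expressed in yeast and captured with glutathione beads. Once given DNA barcodes and pooled alongside a tag-only sample, they were incubated for 30 min at room temperature with 200 nmole of a random double-stranded 16-mer DNA library in Tris/NaCl/DTT/glycerol buffer, then washed, crosslinked (0.1% formaldehyde), proximity-ligated, PCR-amplified and sequenced on an Illumina NextSeq500. The binding signal of each hexamer is its read frequency for a factor divided by its frequency for the tag-only sample.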

Sequence | binding signal
ATATAC | 1.22 fold enrichment (6-mer frequency, TF over GST control)
CTTTCC | 1.63 fold enrichment (6-mer frequency, TF over GST control)
ACGTCT | 1 fold enrichment (6-mer frequency, TF over GST control)
TCTACT | 1.38 fold enrichment (6-mer frequency, TF over GST control)
TTGGTT | 1.23 fold enrichment (6-mer frequency, TF over GST control)
GTTCTG | 1.12 fold enrichment (6-mer frequency, TF over GST control)
ATGGTT | 1.38 fold enrichment (6-mer frequency, TF over GST control)
TCCTTG | 1.31 fold enrichment (6-mer frequency, TF over GST control)
CGACTC | 1.25 fold enrichment (6-mer frequency, TF over GST control)
AAGTCC | 1.3 fold enrichment (6-mer frequency, TF over GST control)
ATTTAA | 1.11 fold enrichment (6-mer frequency, TF over GST control)
CCTGAC | 1.7 fold enrichment (6-mer frequency, TF over GST control)
CCCGAT | 1.2 fold enrichment (6-mer frequency, TF over GST control)
TAGTAT | 1.3 fold enrichment (6-mer frequency, TF over GST control)
AAACCT | 1.19 fold enrichment (6-mer frequency, TF over GST control)
GTCTCG | 1.35 fold enrichment (6-mer frequency, TF over GST control)
ACTTCA | 1.44 fold enrichment (6-mer frequency, TF over GST control)
CTCAAT | 1.22 fold enrichment (6-mer frequency, TF over GST control)
CCAATA | 1.25 fold enrichment (6-mer frequency, TF over GST control)
GCCTTA | 1.24 fold enrichment (6-mer frequency, TF over GST control)

Sequence | binding signal
GATTCA | 1.26 fold enrichment (6-mer frequency, TF over GST control)
GCTCCA | 1.21 fold enrichment (6-mer frequency, TF over GST control)
TCCTTT | 1.78 fold enrichment (6-mer frequency, TF over GST control)
CATTCT | 1.22 fold enrichment (6-mer frequency, TF over GST control)
TTCCTG | 2.23 fold enrichment (6-mer frequency, TF over GST control)
CCTCCT | 1.2 fold enrichment (6-mer frequency, TF over GST control)
TATGAT | 1.09 fold enrichment (6-mer frequency, TF over GST control)
CGATCT | 1.41 fold enrichment (6-mer frequency, TF over GST control)
AGCTAT | 1.2 fold enrichment (6-mer frequency, TF over GST control)
TTATGC | 1.48 fold enrichment (6-mer frequency, TF over GST control)
CTTGCC | 1.43 fold enrichment (6-mer frequency, TF over GST control)
TATCAT | 1.11 fold enrichment (6-mer frequency, TF over GST control)
ATTTCA | 1.16 fold enrichment (6-mer frequency, TF over GST control)
TCTCGA | 1.35 fold enrichment (6-mer frequency, TF over GST control)
TACGCT | 1.29 fold enrichment (6-mer frequency, TF over GST control)
CTGCTG | 1.13 fold enrichment (6-mer frequency, TF over GST control)
GCCTCG | 1.33 fold enrichment (6-mer frequency, TF over GST control)
TATTGA | 1.19 fold enrichment (6-mer frequency, TF over GST control)
TTGATA | 1.03 fold enrichment (6-mer frequency, TF over GST control)
TGGATG | 1.65 fold enrichment (6-mer frequency, TF over GST control)

Biological target: CRX (Homo sapiens, UniProt O43186 1-299)
Assay: as above
Conditions: protein: recombinant; tags: N-terminal GST; dsDNA, one strand shown
Procedure, shortened: as §1

CRX, sequence (O43186 whole entry): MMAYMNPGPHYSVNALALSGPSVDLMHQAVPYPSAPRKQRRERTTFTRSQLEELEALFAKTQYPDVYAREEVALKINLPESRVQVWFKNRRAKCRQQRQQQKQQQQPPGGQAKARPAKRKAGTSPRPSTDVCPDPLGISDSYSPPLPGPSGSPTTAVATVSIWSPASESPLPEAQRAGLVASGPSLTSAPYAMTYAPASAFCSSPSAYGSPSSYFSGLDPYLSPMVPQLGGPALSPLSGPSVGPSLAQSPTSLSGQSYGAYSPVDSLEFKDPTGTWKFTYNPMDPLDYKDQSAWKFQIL

Sequence | binding signal
ATATAC | 1.08 fold enrichment (6-mer frequency, TF over GST control)
CTTTCC | 1.54 fold enrichment (6-mer frequency, TF over GST control)
ACGTCT | 1.09 fold enrichment (6-mer frequency, TF over GST control)
TCTACT | 1.45 fold enrichment (6-mer frequency, TF over GST control)
TTGGTT | 1.29 fold enrichment (6-mer frequency, TF over GST control)
GTTCTG | 1.01 fold enrichment (6-mer frequency, TF over GST control)
ATGGTT | 1.17 fold enrichment (6-mer frequency, TF over GST control)
TCCTTG | 1.11 fold enrichment (6-mer frequency, TF over GST control)
CGACTC | 1.31 fold enrichment (6-mer frequency, TF over GST control)
AAGTCC | 1.19 fold enrichment (6-mer frequency, TF over GST control)
ATTTAA | 2.38 fold enrichment (6-mer frequency, TF over GST control)
CCTGAC | 1.11 fold enrichment (6-mer frequency, TF over GST control)
CCCGAT | 1.37 fold enrichment (6-mer frequency, TF over GST control)
TAGTAT | 1.68 fold enrichment (6-mer frequency, TF over GST control)
AAACCT | 1.24 fold enrichment (6-mer frequency, TF over GST control)
GTCTCG | 1.06 fold enrichment (6-mer frequency, TF over GST control)
ACTTCA | 1.17 fold enrichment (6-mer frequency, TF over GST control)
CTCAAT | 1.25 fold enrichment (6-mer frequency, TF over GST control)
CCAATA | 1.22 fold enrichment (6-mer frequency, TF over GST control)
GCCTTA | 1.64 fold enrichment (6-mer frequency, TF over GST control)

Sequence | binding signal
GATTCA | 1.13 fold enrichment (6-mer frequency, TF over GST control)
GCTCCA | 1.01 fold enrichment (6-mer frequency, TF over GST control)
TCCTTT | 1.67 fold enrichment (6-mer frequency, TF over GST control)
CATTCT | 1.63 fold enrichment (6-mer frequency, TF over GST control)
TTCCTG | 1.12 fold enrichment (6-mer frequency, TF over GST control)
CCTCCT | 1.32 fold enrichment (6-mer frequency, TF over GST control)
TATGAT | 1.5 fold enrichment (6-mer frequency, TF over GST control)
CGATCT | 1.52 fold enrichment (6-mer frequency, TF over GST control)
AGCTAT | 1.27 fold enrichment (6-mer frequency, TF over GST control)
TTATGC | 2.28 fold enrichment (6-mer frequency, TF over GST control)
CTTGCC | 1.1 fold enrichment (6-mer frequency, TF over GST control)
TATCAT | 1.41 fold enrichment (6-mer frequency, TF over GST control)
ATTTCA | 1.22 fold enrichment (6-mer frequency, TF over GST control)
TCTCGA | 2.28 fold enrichment (6-mer frequency, TF over GST control)
TACGCT | 1.48 fold enrichment (6-mer frequency, TF over GST control)
CTGCTG | 1.01 fold enrichment (6-mer frequency, TF over GST control)
GCCTCG | 1.08 fold enrichment (6-mer frequency, TF over GST control)
TATTGA | 1.29 fold enrichment (6-mer frequency, TF over GST control)
TTGATA | 1.53 fold enrichment (6-mer frequency, TF over GST control)
TGGATG | 1.45 fold enrichment (6-mer frequency, TF over GST control)

Biological target: ETV1 (Homo sapiens, UniProt P50549 1-477)
Assay: as above
Conditions: protein: recombinant; tags: N-terminal GST; dsDNA, one strand shown
Procedure, shortened: as §1

ETV1, sequence (P50549 whole entry): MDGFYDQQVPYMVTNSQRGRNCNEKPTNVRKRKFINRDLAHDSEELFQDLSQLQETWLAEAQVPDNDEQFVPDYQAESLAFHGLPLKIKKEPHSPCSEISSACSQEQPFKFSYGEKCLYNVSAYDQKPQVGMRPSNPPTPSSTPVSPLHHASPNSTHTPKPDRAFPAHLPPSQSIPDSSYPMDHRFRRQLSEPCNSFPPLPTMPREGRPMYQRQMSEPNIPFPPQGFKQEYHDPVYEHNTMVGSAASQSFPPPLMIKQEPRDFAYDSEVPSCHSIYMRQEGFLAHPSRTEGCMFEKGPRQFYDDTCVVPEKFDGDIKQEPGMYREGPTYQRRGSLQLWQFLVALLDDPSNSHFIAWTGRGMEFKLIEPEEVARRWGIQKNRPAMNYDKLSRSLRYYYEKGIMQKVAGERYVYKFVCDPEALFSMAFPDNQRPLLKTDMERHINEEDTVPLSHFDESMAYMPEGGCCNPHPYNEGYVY

Sequence | binding signal
ATATAC | 1.21 fold enrichment (6-mer frequency, TF over GST control)
CTTTCC | 1.91 fold enrichment (6-mer frequency, TF over GST control)
ACGTCT | 1.14 fold enrichment (6-mer frequency, TF over GST control)
TCTACT | 1.47 fold enrichment (6-mer frequency, TF over GST control)
TTGGTT | 1.4 fold enrichment (6-mer frequency, TF over GST control)
GTTCTG | 1.1 fold enrichment (6-mer frequency, TF over GST control)
ATGGTT | 1.42 fold enrichment (6-mer frequency, TF over GST control)
TCCTTG | 1.35 fold enrichment (6-mer frequency, TF over GST control)
CGACTC | 1.41 fold enrichment (6-mer frequency, TF over GST control)
AAGTCC | 1.26 fold enrichment (6-mer frequency, TF over GST control)
ATTTAA | 1.14 fold enrichment (6-mer frequency, TF over GST control)
CCTGAC | 1.61 fold enrichment (6-mer frequency, TF over GST control)
CCCGAT | 1.08 fold enrichment (6-mer frequency, TF over GST control)
TAGTAT | 1.23 fold enrichment (6-mer frequency, TF over GST control)
AAACCT | 1.15 fold enrichment (6-mer frequency, TF over GST control)
GTCTCG | 1.35 fold enrichment (6-mer frequency, TF over GST control)
ACTTCA | 1.48 fold enrichment (6-mer frequency, TF over GST control)
CTCAAT | 1.27 fold enrichment (6-mer frequency, TF over GST control)
CCAATA | 1.21 fold enrichment (6-mer frequency, TF over GST control)
GCCTTA | 1.14 fold enrichment (6-mer frequency, TF over GST control)

Sequence | binding signal
GATTCA | 1.15 fold enrichment (6-mer frequency, TF over GST control)
GCTCCA | 1.12 fold enrichment (6-mer frequency, TF over GST control)
TCCTTT | 1.68 fold enrichment (6-mer frequency, TF over GST control)
CATTCT | 1.31 fold enrichment (6-mer frequency, TF over GST control)
TTCCTG | 2.22 fold enrichment (6-mer frequency, TF over GST control)
CCTCCT | 1.52 fold enrichment (6-mer frequency, TF over GST control)
TATGAT | 1.17 fold enrichment (6-mer frequency, TF over GST control)
CGATCT | 1.24 fold enrichment (6-mer frequency, TF over GST control)
AGCTAT | 1.2 fold enrichment (6-mer frequency, TF over GST control)
TTATGC | 1.32 fold enrichment (6-mer frequency, TF over GST control)
CTTGCC | 1.25 fold enrichment (6-mer frequency, TF over GST control)
TATCAT | 1.13 fold enrichment (6-mer frequency, TF over GST control)
ATTTCA | 1.25 fold enrichment (6-mer frequency, TF over GST control)
TCTCGA | 1.47 fold enrichment (6-mer frequency, TF over GST control)
TACGCT | 1.25 fold enrichment (6-mer frequency, TF over GST control)
CTGCTG | 1.17 fold enrichment (6-mer frequency, TF over GST control)
GCCTCG | 1.26 fold enrichment (6-mer frequency, TF over GST control)
TATTGA | 1.16 fold enrichment (6-mer frequency, TF over GST control)
TTGATA | 1.25 fold enrichment (6-mer frequency, TF over GST control)
TGGATG | 1.54 fold enrichment (6-mer frequency, TF over GST control)
